Source: PubChem BioAssay (NCI)
This is part of a sample that, as a whole, favours compounds with a hit. Of some 83,000 tested, about 20% had one in any assay.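 Method: cells in 96-well plates; compound added at one concentration; 48 h incubation; percent growth measured; values under 10 scored active.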 The source made the active and inactive calls.

What follows are molecules tested on RPMI-8226 leukemia (assay: NCI-60 one-dose screen, 48 h (100 = growth as untreated, 0 = no growth, -100 = all killed)). Settings: 10 µM unless noted.
With `C=CN(C(=O)N1CCN(c2cc3c(cc2F)c(=O)c(C(=O)O)cn3C2CC2)CC1)c1nc(-c2ccccc2)cs1` the growth was 93.4% (inactive).
In the case of `CNCCCNc1nc2ccccc2c2c(=O)c3cc(Cl)ccc3sc12`, the growth is reported as -25.3% (active).
For `CCOC(=O)C1=C(CCl)N(C)C(=O)NC1c1ccc2c(c1)OCO2` (configuration not stated), the growth was 12.3% (inactive).
For `COc1ccc(C2[C@@H](Cl)C(=O)N2c2cc(OC)c(OC)c(OC)c2)cc1Cl` (some centres not stated), the growth was 9.34% (active).
With `Cn1cc(-c2nonc2-c2c[nH]c3ccccc23)c2cc(Br)ccc21` the growth was 40.6% (inactive).
`COc1cc2c3c(c4c5ccccc5[nH]c4c2c(OC)c1OC)C(=O)N(CCN1CCCCC1)C3=O` was tested, and the growth was -12% (active).
`COC(=O)/C(CCC=C(C)C)=C1\[C@@H](OC(C)=O)C[C@@]2(C)[C@H]1C/C(=N/O)[C@H]1[C@@]3(C)CC/C(=N\O)[C@@H](C)[C@@H]3CC[C@@]12C` was tested, and the growth was 46.3% (inactive).
With `Cc1[nH]n(-c2cccc(Cl)c2)c(=O)c1/C=C1\C=c2ccccc2=CC1=O` the growth was 96.4% (inactive).
For `CCN(CC)CCn1c2ccc(OC)cc2c2sc3cc(O)ccc3c(=O)c21`, the growth was 21.2% (inactive).
For `C=C1C(=O)O[C@H]2[C@H]1CC/C(COC(=O)NCc1ccc(Cn3c(=O)sn(-c4ccc(I)cc4)c3=O)cc1)=C\CC[C@@]1(C)O[C@@H]21`, the growth was 7.56% (active).
For `CS(=O)(=O)Nc1cc(-c2ccc3ncnc(Nc4ccc5c(cnn5Cc5ccncc5)c4)c3c2)cnc1Cl`, the growth was 64.3% (inactive).
For `COc1ccc2cc(C(=O)N3CCC([C@@H](C)C(=O)NCc4ccc5c(c4)OCO5)CC3)[nH]c2c1`, the growth was 47.1% [50 µM] (inactive).
